Rows were chosen to be rich in hits. Some 21% of all compounds tested hit in one or more screens of this group.
Cycloheximide cs = Cycloheximide Counterscreen for Small Molecule Inhibitors of Shiga Toxin. cell reporter, cycloheximide protein synthesis inhibition counterscreen. max response, %. 300,000 tested, 12% active. AID 2314, 2010; in the data active = max response mostly above about 13%, no sharp cut-off; inactive = mostly below about 14%; note: read at 38.3 µM for the half of the compounds with a filed dose; 0% is about no effect
Pf growth 96h = Primary qHTS for delayed death inhibitors of the malarial parasite plastid, 96 hour incubation | Potency, µM (top dose mostly 28.7 µM), inactives show top-dose activity change, negative = inhibition, usual class: inhibitors | 320,000 tested, 6.9% active | P. falciparum luciferase reporter growth, 96 h | AID 504834, 2011; note: potency is the fitted concentration of half-maximal effect; % is set by controls: 0 for no effect and ±100 for the full control effect
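Luminescence readout: decreased luciferase signal marks inhibited growth of reporter-expressing P. falciparum in infected red cells (2% hematocrit, 0.05% parasitemia final), exposed to compound two generations (96 h, 37 C, 5% CO2).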
Pf growth 48h = Primary qHTS for delayed death inhibitors of the malarial parasite plastid, 48 hour incubation | Potency, µM (titrated, usually from 28.7 µM), for the others: top-dose activity change, negative = inhibition, most hits filed as inhibitors | 310,000 tested, 5.9% active | AID 504832, 2011 | P. falciparum luciferase growth in erythrocytes, 48 h; note: potency is the fitted concentration of half-maximal effect; % is set by controls: 0 for no effect and ±100 for the full control effect
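Luciferase-expressing parasites in RBCs, 2% Hct / 0.1% parasitemia final; RPMI 1640 + 0.5% Albumax; 37 C, 5% CO2, one generation; luminescence read-out, lower signal = inhibition.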
Sm TGR inh = qHTS Assay for the Inhibitors of Schistosoma Mansoni Peroxiredoxins. Schistosoma mansoni thioredoxin glutathione reductase (TGR), Q962Y6. purified TGR, DTNB reduction, TNB absorbance 405 nm. Potency, µM (doses to about 114 µM), for inactives: at the top dose activity change, negative = inhibition, actives largely listed as inhibitors. 360,000 tested, 3% active. AID 485364, 2010; note: potency is the fitted concentration of half-maximal effect; % is set by controls: 0 for no effect and ±100 for the full control effect; nearly all actives have a fitted effect of over 60% in size
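TGR 20 nM + NADPH 100 uM (dispensed conc.), cpd preinc 15 min RT; start with NADPH (500 uM addition) then DTNB (15 mM addition). Kinetic TNB absorbance, 405 nm filter. Four-parameter Hill fit across titration.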
NS1 inh = qHTS Assay for Inhibitors of Influenza NS1 Protein Function; Potency, µM (highest dose often 46.1 µM), without a hit: at the highest dose activity, positive = more growth; 270,000 tested, 0.4% active; AID 2326, 2010; calls by dose curve; note: potency is the fitted concentration of half-maximal effect; actives are rising curves; nearly all actives have a fitted effect of over 50% in size
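Compounds were scored for reversing the slow growth caused by influenza A NS1 in S. cerevisiae, measured by optical density at 600 nm. Assay medium contained 2% galactose at pH 6.0; NS1-free yeast of the same strain were the positive control.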
Shiga toxin inh = A qHTS for Small Molecule Inhibitors of Shiga Toxin | 290,000 tested, 9.2% active | Vero cells, Shiga toxin protein synthesis inhibition reporter | inhibition, % at 38.7 µM; in the data active = inhibition mostly above about 28%, no sharp cut-off; inactive = mostly below about 43%; note: 0% is about no effect
Active calls of the source: *; ? = inconclusive; . = no result shown; + = active, no number; [ ] = remark or other dose. Unless noted, calls come from the whole dose curve; as a rule, active = well fitted curve in the direction sought with a large enough effect; inconclusive = small, poorly fitted or top-dose-only effect, or another doubt; inactive = no such curve, though single readings can be large; an effect the other way counts as inactive or inconclusive.

SMILES | Cycloheximide cs | Pf growth 96h | Pf growth 48h | Sm TGR inh | NS1 inh | Shiga toxin inh
Cc1ccccc1COc1ccc(-c2nnn(CC(=O)O)n2)cc1 | -1.9 | ? | 39.1% | -9.9% | 17.9% | -3.3
Cc1nn(-c2ccccc2Cl)c(Cl)c1/C=N/Nc1nc2ccccc2s1 | 104.2* | -72.3% | ? | -0.8% | -5.4% | 170.2*
C=CCN(C(=O)CCc1ccccc1OC)c1nc(-c2ccc(S(C)(=O)=O)cc2)cs1 | 39.0* | -32.9% | ? | -13.5% | 7.9% | 62.8*
Cc1ccc(/C=N/N=C2\SCC(=O)N2CC2CC2)cc1 | -2.6 | 87.3% | -4.5% | -5.9% | -1.8% | 4.9
COc1ccc(C(=O)c2ccc(N3CCOCC3)cc2)c(OC)c1 | 14.1* | 44.0% | -4.1% | ? | 12.9% | 13.5
COc1ccc(OC)c(NC(=O)C(C)n2c(=O)cc(C)c3c(C)nn(-c4ccccc4)c32)c1 (centres undefined) | . | . | . | -3.6% | . | .
COc1ccc(/C=N\NC(=O)c2sccc2C)cc1Cn1nc(C)cc1C | 42.3* | ? | ? | -0.4% | -24.1% | 104.5*
Cc1ccc(OC2CCN(C(=O)C3CCC(=O)N(C4CC4)C3)CC2)cc1 (centres undefined) | 6.7 | 31.3% | -6.1% | 5.2% | 7.0% | 11.3
CCN(CC)C(=S)SCC(=O)c1c(C)[nH]c2ccccc12 | 15.4* | ? | -14.5% | -11.1% | -4.6% | 22.3
O=C1CCCC/C1=C/Nc1ccc(C(=O)O)cc1 | 29.7* | 41.0% | . | ? | -9.4% | 41.8
COc1ccc(CCn2c3c(c(=O)[nH]c2=O)C(NC(=O)c2ccccc2)(C(F)(F)F)C(=O)N3)cc1OC (centres undefined) | . | . | . | 9.4% | . | .
Cc1cc2c(c(=O)n1Cc1ccco1)C(c1cccnc1)C(C#N)=C(N)O2 (centres undefined) | 1.0 | 9.28µM* | 0.0% | ? | ? | 1.4
CCOc1cc(C#N)c(NC(=O)Cn2nnc3ccccc32)cc1OCC | -1.7 | 5.86µM* | 6.1% | 4.2% | 8.5% | -23.1
O=C(CSc1nccn1-c1ncc(C(F)(F)F)cc1Cl)c1ccc(Cl)cc1 | 47.3* | 116.1% | 120.4% | -11.1% | -0.4% | +
O=C(NCC1CCOCC1)c1ccc(OC2CCN(Cc3ccccn3)CC2)cc1 | 1.0 | -5.1% | -6.4% | -33.0% | 5.7% | -3.4
COC(=O)c1nn(-c2ccccc2)c2nnc(Cc3ccc(C)cc3)c(=O)n12 | 9.8 | -24.8% | 6.1% | 22.8% | 1.9% | -8.8
Cc1c(-c2ccccc2)nc2ccccc2c1C(=O)NCc1cccs1 | -2.6 | ? | 1.8% | -2.2% | -10.8% | -8.3
Cc1ccc(OCC(=O)N2CCCC(CCC(=O)N(C)CCc3ccccn3)C2)cc1 (centres undefined) | -3.3 | 60.2% | -40.4% | 0.0% | -1.8% | 11.4
CC(=O)c1ccc(Nc2cc(C)nc3c(C)cccc23)cc1 | 0.3 | 49.2% | ? | 10.2% | -13.1% | 0.4
CCCNC(=O)c1ccc(N2CCC3(CC2)CC(c2ccccc2)=NO3)c(NC(=O)c2ccco2)c1 | 7.6 | 1.17µM* | ? | 1.7% | 7.5% | 2.1
CC(=O)N/C(=C\c1ccccc1)C(=O)OCC(=O)Nc1cc(S(=O)(=O)N(C)C)ccc1Cl | . | -1.1% | 27.1% | ? | . | .
Cc1ccc(C(C(=O)NCc2ccco2)N(CCc2ccccc2)C(=O)Cn2nnc3ccccc32)o1 (centres undefined) | 9.0 | . | 13.1µM* | -22.8% | -47.5% | 40.4
Clc1ccc(-n2ncc3c(NCCCn4ccnc4)ncnc32)cc1 | 21.3* | . | . | -1.6% | -9.6% | 35.4*
Nc1cc2c(nc3c4ccccc4c(N)cc3[n+]2-c2cccc3ccccc23)c2ccccc12 (tested in a mixture with another compound) | . | . | . | . | -15.3% | .
Cn1cnc2cc(OC(=O)c3ccccc3)ccc21 | 48.5* | 48.2% | 10.8% | 12.9% | -53.0% | 107.9*
O=C(Cn1nnc(-c2ccc(CN3CCOCC3)cc2)n1)N1CCCc2ccccc21 | -6.4 | 2.62µM* | ? | -20.9% | -17.9% | -17.2
COc1ccc(-c2csc(NCc3ccco3)n2)cc1C | 23.8* | . | -16.0% | -20.4% | ? | 114.1*
CC(=O)N1CCC2(CC1)OC(=O)C(C)=C2C(=O)NCc1cccc(Cl)c1 | . | . | . | 16.1% | . | .
